# Test results reported in PubChem BioAssay AID651661 (Broad Institute, 2012).
# About 2,300 (0.66%) of roughly 350,000 compounds were called active.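 The calls were made as follows: active = mean inhibition of at least 50% after viability correction, with every replicate also passing that limit; inconclusive = mean reaches 50% but only one of two replicates passes; inactive = the rest.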 For the sample, actives were picked, then their nearest neighbours and some compounds at random.
# Test: blockers of EWS/Fli transcriptional output – A673 cells, NR0B1 luciferase, luminescence, MLPCN library, primary screen (AID 651661);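 also: firefly luciferase signal divided by Alamar Blue viability fluorescence both relative to DMSO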
# Conditions: A673 NR0B1-luciferase reporter, viability-normalised; at 12.6 µM; hits give high values
row,SMILES,inhibition
1,CO[C@H]1CN(C)C(=O)c2ccc(NC(=O)C3CCC3)cc2OC[C@@H](C)NC[C@H]1C,10.2% (inactive)
2,CC(=O)N(C)C[C@H]1Oc2ncc(C#Cc3ccccn3)cc2C(=O)N([C@H](C)CO)C[C@@H]1C,1.56% (inactive)
3,Cc1cc(C(=O)Nc2cccc3c2O[C@H](CN(C)C(=O)Nc2ccccc2)[C@@H](C)CN([C@H](C)CO)C3=O)n(C)n1,-4.28% (inactive)
4,COc1ccccc1-n1c(CNC(=O)c2ccccc2)nnc1SCC(=O)Nc1nnc(C)s1,4.12% (inactive)
5,CC1(C(=O)NCc2ccco2)Cc2c(-c3ccc4c(c3)OCO4)ccnc2O1 (configuration not stated),57.5% (active)
6,CO[C@H]1CN(C)C(=O)c2ccc(NC(C)=O)cc2OC[C@H](C)N(C(=O)Cc2ccccn2)C[C@@H]1C,-1.41% (inactive)
7,CO[C@@H]1CN(C)C(=O)c2ccc(NC(=O)NC(C)C)cc2OC[C@@H](C)N(Cc2ccc(-c3ccccn3)cc2)C[C@H]1C,0.576% (inactive)
8,Cc1cc(C)cc(NS(=O)(=O)Cc2ccccc2)c1,-2.06% (inactive)
9,O=C(C1CC1)N1CC(=O)N2[C@H](CO)[C@@H](c3ccc(-c4ccccc4F)cc3)[C@@H]2C1,-0.073% (inactive)
10,C[C@@H]1CCCCO[C@H](CN(C)CC2CCCCC2)[C@H](C)CN([C@H](C)CO)C(=O)c2cc(NS(=O)(=O)c3ccc(F)cc3)ccc2O1,24.8% (inactive)
11,CN1CCN(CCCCOc2ccccc2-c2ccccc2)CC1,-2.32% (inactive)
12,N#Cc1ccc(-c2ccc([C@H]3[C@H](CO)N4C(=O)CN(C(=O)Cc5ccccc5)C[C@@H]34)cc2)cc1,-6.19% (inactive)
13,C[C@@H]1CN([C@@H](C)CO)C(=O)Cc2cc(NC(=O)CCCCCC(=O)Nc3ccccc3N)ccc2O[C@H]1CN(C)C(=O)Nc1ccc(C(F)(F)F)cc1,8.79% (inactive)
14,CS(=O)(=O)N1CCN(C(=O)c2cc3ccccc3oc2=O)CC1,-13.4% (inactive)
15,Cc1ccccc1S(=O)(=O)N1[C@@H]2CNC[C@H]1C2c1ccc(-c2cccnc2)cc1 (some centres not stated),-4.81% (inactive)
16,O=C([C@H]1[C@H](CO)[C@H]2Cn3c(cccc3=O)[C@@H]1N2Cc1cocn1)N1CCCCC1,-0.44% (inactive)
17,CCOC(=O)CN/C=C(\C#N)c1ccc(F)cc1,-7.7% (inactive)
18,COc1cc(SC)ccc1C(=O)NNC(=O)C1COc2ccccc2O1 (configuration not stated),-2.85% (inactive)
19,Clc1cccc(-c2nc(NCC3CCCO3)c3ccccc3n2)c1 (configuration not stated),15.1% (inactive)
20,CCCn1nc(C(=O)Nc2ccc3nc(C)sc3c2)c2ccccc2c1=O,-12% (inactive)
21,OCCN1CCN(C(=S)c2ccc(-c3ccccc3)cc2)CC1,69% (active)
22,O=C(O)CCCCCNc1ncnc2ccc(Br)cc12,-0.908% (inactive)
23,COCC(=O)Nc1ccc2c(c1)OC[C@H](C)NC[C@H](C)[C@H](OC)CN(C)C2=O,-2.88% (inactive)
24,O=C(C[C@H]1C=C[C@@H](NC(=O)NC2CCCCC2)[C@@H](CO)O1)NCc1ccc(Cl)cc1,-5.17% (inactive)

row,SMILES,inhibition
1,CCOc1cc2[nH]c(=S)n(Cc3ccc(C(=O)N4CCN(C)CC4)cc3)c(=O)c2cc1OCC,67.5% (active)
2,C[C@@H]1CCCCO[C@@H](CN(C)Cc2ccncc2)[C@H](C)CN([C@H](C)CO)C(=O)c2cc(NC(=O)NC3CCCCC3)ccc2O1,0.242% (inactive)
3,CCC(=O)N1CC2(CN(Cc3ccc(Cl)cc3)C2)c2c([nH]c3cc(OC)ccc23)[C@@H]1CO,-10.6% (inactive)
4,CCC(=O)N1CC(=O)N2[C@@H](CO)[C@H](c3ccc(C#CC4CCCC4)cc3)[C@@H]2C1,56.6% (active)
5,Cc1cccc(NC(=O)c2nc(S(=O)(=O)Cc3ccccc3)ncc2Cl)c1,56.5% (active)
6,CCN(CC)CCNC(=O)c1ccc(NC(=O)c2cc(-c3ccncc3)nc3ccccc23)cc1,8.49% (inactive)
7,COc1cccc(C(=O)Nc2ccc3c(c2)C(=O)N(C)C[C@@H](OC)[C@H](C)CN(C(=O)C2CCOCC2)[C@H](C)CO3)c1,-12.9% (inactive)
8,COc1ccc(C#Cc2ccc3c(c2)[C@]2(C(=O)N3)[C@H](c3ccccc3OCCO)N3[C@H](c4ccccc4)[C@H](c4ccccc4)OC(=O)[C@H]3[C@@H]2C(=O)N2CCCCCCC2)cc1,7.03% (inactive)
9,COc1ccccc1NC(=O)N1CC(=O)N2[C@H](C1)[C@H](c1ccc(C#Cc3ccccc3)cc1)[C@@H]2CO,0.577% (inactive)
10,COC(=O)c1cc(C(=O)N(Cc2ccccc2)c2ccccn2)cc([N+](=O)[O-])c1,7.71% (inactive)
11,C[C@H](CO)N1C[C@H](C)[C@@H](CN(C)CC2CC2)OCCCC[C@H](C)Oc2ccc(NC(=O)Cc3ccccc3)cc2C1=O,32% (inactive)
12,COc1cccc2c1C(=O)c1c(O)c3c(c(O)c1C2=O)CC(O)(C(C)=NNC(=O)c1ccc(Cl)c(Cl)c1)CC3OC1CC(N)C(O)C(C)O1 (configuration not stated),63.6% (active)
13,CO[C@H]1CN(C)C(=O)c2cc(NC(=O)C3CCCCC3)ccc2OC[C@H](C)N(C(=O)c2ccccc2)C[C@H]1C,9.65% (inactive)
14,COC(=O)C[C@H]1CC[C@H]2[C@@H](COc3ccc(NC(=O)Nc4cccc(F)c4)cc3C(=O)N2C)O1,-0.36% (inactive)
15,COc1ccccc1CNC(=O)C[C@H]1C[C@H]2c3cc(NS(=O)(=O)c4ccc(F)cc4)ccc3O[C@H]2[C@@H](CO)O1,-1.41% (inactive)
16,CCOCCC(=O)Nc1ccc2c(c1)c(=O)n(C)n2-c1ccc2ccccc2c1,56.3% (active)
17,CCOc1ccc(OCc2ccc(C(=O)N(C)c3ccccc3)o2)cc1,-36.4% (inactive)
18,CC(C)NC(=O)N(C)C[C@@H]1Oc2ncc(C#Cc3ccncc3)cc2C(=O)N([C@@H](C)CO)C[C@@H]1C,-7.78% (inactive)
19,COc1ccc(CN(C)C[C@@H]2OCCCC[C@H](C)Oc3ccc(NC(=O)c4ccccc4)cc3C(=O)N([C@H](C)CO)C[C@H]2C)cc1,4.63% (inactive)
20,CO[C@@H](CN(C)C(=O)Nc1ccc(F)cc1)[C@H](C)CN(Cc1ccccc1Cl)[C@@H](C)CO,2.29% (inactive)
21,COc1ccc(S(=O)(=O)N(C)C[C@H]2Oc3c(NS(=O)(=O)c4cccs4)cccc3C(=O)N([C@H](C)CO)C[C@@H]2C)cc1,0.582% (inactive)
22,CN1C(=O)c2cc(NC(=O)C3CC3)ccc2OC[C@@H]2O[C@H](CC(=O)NCC3CCCCC3)CC[C@@H]21,6.23% (inactive)
23,CN1CCN(CCCNC(=O)c2ccc(/C=C3\Oc4ccccc4N(Cc4ccc(Cl)cc4)C3=O)cc2)CC1,62.2% (active)
24,Cc1cccc(NC(=O)C(C)SCc2ccccc2)c1 (configuration not stated),-20.7% (inactive)

row,SMILES,inhibition
1,N#C[C@@H]1[C@H](c2ccc(-c3cccnc3)cc2)[C@H](CO)N1C(=O)C1CC1,-1.35% (inactive)
2,COc1ccc(/C=C/C(=O)OCC(=O)NC2CCCCCC2)cc1OC,-1.04% (inactive)
3,C[C@@H]1C[C@@H]2O[C@H]2/C=C\C=C\C(=O)Cc2c(Cl)c(O)cc(O)c2C(=O)O1,76.6% (active)
4,COCC#Cc1ccc(CC[C@H]2O[C@H]3CC[C@@H](CO)O[C@H]3C[C@H]2NC(=O)Nc2c(C)noc2C)cc1,-3.3% (inactive)
5,COc1ccc(CN(C)C[C@@H]2OCCCC[C@@H](C)Oc3ccc(NC(=O)Nc4ccc(C(F)(F)F)cc4)cc3C(=O)N([C@H](C)CO)C[C@H]2C)cc1,53.9% (active)
6,Cc1cccc(-n2ncc(Cl)c(Cl)c2=O)c1,79.8% (active)
7,Cc1noc(C)c1NC(=O)Nc1ccc2c(c1)CC(=O)N([C@@H](C)CO)C[C@@H](C)[C@@H](CN(C)Cc1ccc(Cl)c(Cl)c1)O2,64.4% (active)
8,CN(CCO)c1ccc(/C=N/Nc2nncc3ccccc23)cc1,67.2% (active)
9,CCOC(=O)c1c(C)[nH]c(C(=O)OCC(=O)c2ccc(OC)cc2OC)c1C,-15.3% (inactive)
10,O=C(Nc1ccccc1F)N[C@H]1CC[C@@H](CCNS(=O)(=O)c2ccc(F)cc2)O[C@@H]1CO,4.92% (inactive)
11,COc1ccc(-c2nc3c(s2)CCc2onc(-c4ccc(OC)cc4)c2-3)cc1,65.6% (active)
12,C[C@H](CO)N1C[C@H](C)[C@@H](CN(C)C(=O)NC2CCCCC2)Oc2c(NC(=O)Nc3ccc(F)cc3)cccc2C1=O,4.64% (inactive)
13,Cc1ccccc1S(=O)(=O)N1[C@H](CO)[C@@H](c2ccc(-c3ccccc3)cc2)[C@@H]1C#N,18.6% (inactive)
14,C[C@H]1CN([C@@H](C)CO)C(=O)c2cc(-c3ccncc3)cnc2O[C@@H]1CN(C)C(=O)c1cccc(F)c1,-6.09% (inactive)
15,O=[N+]([O-])/C=C/c1ccc2c(ccn2Cc2ccccc2)c1,68.6% (active)
16,COc1cccc(S(=O)(=O)N[C@H]2CC[C@H](CCN)O[C@H]2CO)c1,-10.4% (inactive)
17,CC(C)(C)[S@](=O)N1Cc2cc(C(=O)N3CCCCC3)nc(-c3cccc(Br)c3)c2[C@@H]1CCO,0.582% (inactive)
18,COc1ccc2c3c(n(C)c2c1)[C@@H](CO)N(CC1CC1)CC31CCN(C(=O)c2ccc3c(c2)OCO3)CC1,17.4% (inactive)
19,C[C@@H]1CN([C@H](C)CO)C(=O)c2cc(NS(=O)(=O)c3cn(C)cn3)ccc2O[C@@H]1CN(C)Cc1ccc(C(=O)Nc2ccccc2N)cc1,-4.91% (inactive)
20,C=C(C)C(=O)O[C@H]1C/C(C)=C\C(=O)/C=C(\C)[C@H](O)[C@@H]2OC(=O)C(=C)[C@@H]21,74% (active)
21,COc1ccc(S(=O)(=O)N(C)C[C@@H]2Oc3ccc(NC(=O)C4CC4)cc3CC(=O)N([C@@H](C)CO)C[C@H]2C)cc1,-1.28% (inactive)
22,COC(c1ccccc1)(c1ccccc1)C(Oc1nc(C)cc(C)n1)C(=O)O (configuration not stated),3.9% (inactive)
23,Cc1ccc(C)c(S(=O)(=O)N2CCN(c3ncnc4sccc34)CC2)c1,51.5% (active)
24,C[C@H](CO)N1C[C@H](C)[C@@H](CN(C)S(=O)(=O)c2ccc([N+](=O)[O-])cc2)OCc2ccccc2-c2c(n(C)c3ccccc23)C1=O,14.6% (inactive)
